According to the supplement of paper PMC8728848:
Shown is part of a subset that was picked to be rich in the strongest signals.

What was measured:
Test in all cases: glycan array binding signal (z-score within array); higher = stronger binding
Settings in all cases: glycan notation: IUPAC condensed, linker removed
GalNAc(b1-3)GlcNAc = molecular target: GalNAc(b1-3)GlcNAc
Summary of the method: (§1)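 The Consortium for Functional Glycomics database supplied 3228 glycan arrays, of which those lacking an available protein sequence were dropped. The binding signal, a within-array Z-score, was averaged across arrays of the same protein sequence and across linkers. Negative scores can be read as non-binding.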

[1] = molecular target: Glc(a1-6)Glc(a1-6)Glc(a1-6)Glc
Summary of the method: as §1

[2] = molecular target: GlcNAc(a1-4)Gal(b1-3)GlcNAc
Summary of the method: as §1

[3] = molecular target: GlcNAc(b1-2)Man(a1-3)[GlcNAc(b1-2)Man(a1-6)]Man(b1-4)GlcNAc(b1-4)[Fuc(a1-6)]GlcNAc
Summary of the method: as §1

[4] = molecular target: GlcNAc(b1-3)Gal(b1-4)GlcNAc(b1-3)Gal(b1-4)GlcNAc(b1-3)Gal(b1-4)GlcNAc(b1-3)Gal(b1-4)GlcNAc(b1-2)Man(a1-3)[GlcNAc(b1-3)Gal(b1-4)GlcNAc(b1-3)Gal(b1-4)GlcNAc(b1-3)Gal(b1-4)GlcNAc(b1-3)Gal(b1-4)GlcNAc(b1-2)Man(a1-6)]Man(b1-4)GlcNAc(b1-4)[Fuc(a1-6)]GlcNAc
Summary of the method: as §1

[5] = molecular target: GlcNAc(b1-4)GlcNAc(b1-4)GlcNAc
Summary of the method: as §1

[6] = molecular target: GlcNAc(b1-4)GlcNAc(b1-4)GlcNAc(b1-4)GlcNAc(b1-4)GlcNAc
Summary of the method: as §1

[7] = molecular target: GlcNAc(b1-6)Gal(b1-4)GlcNAc
Summary of the method: as §1

GlcNAc(b1-6)GalNAc = molecular target: GlcNAc(b1-6)GalNAc
Summary of the method: as §1

[8] = molecular target: Neu5Ac(a2-3)Gal(b1-3)GalNAc
Summary of the method: as §1

[9] = molecular target: Neu5Ac(a2-3)Gal(b1-3)GalNAc(b1-4)[Neu5Ac(a2-3)]Gal(b1-4)Glc
Summary of the method: as §1

[10] = molecular target: Neu5Ac(a2-3)Gal(b1-4)GlcNAc(b1-2)Man
Summary of the method: as §1

[11] = molecular target: Neu5Ac(a2-3)Gal(b1-4)GlcNAc(b1-2)Man(a1-3)[Neu5Ac(a2-3)Gal(b1-4)GlcNAc(b1-2)Man(a1-6)]Man(b1-4)GlcNAc(b1-4)[Fuc(a1-6)]GlcNAc
Summary of the method: as §1

[12] = molecular target: Neu5Ac(a2-3)Gal(b1-4)GlcNAc(b1-2)[Neu5Ac(a2-3)Gal(b1-4)GlcNAc(b1-4)]Man(a1-3)[GlcNAc(b1-4)][Neu5Ac(a2-3)Gal(b1-4)GlcNAc(b1-2)[Neu5Ac(a2-3)Gal(b1-4)GlcNAc(b1-6)]Man(a1-6)]Man(b1-4)GlcNAc(b1-4)GlcNAc
Summary of the method: as §1

[13] = molecular target: Neu5Ac(a2-3)Gal(b1-4)GlcNAc(b1-3)Gal(b1-4)GlcNAc(b1-2)Man(a1-3)[Neu5Ac(a2-3)Gal(b1-4)GlcNAc(b1-3)Gal(b1-4)GlcNAc(b1-2)Man(a1-6)]Man(b1-4)GlcNAc(b1-4)GlcNAc
Summary of the method: as §1

[14] = molecular target: Neu5Ac(a2-3)Gal(b1-4)[Fuc(a1-3)]GlcNAc(b1-2)Man
Summary of the method: as §1

[15] = molecular target: Neu5Ac(a2-3)Gal6S(b1-4)GlcNAc
Summary of the method: as §1

[16] = molecular target: Neu5Ac(a2-6)Gal(b1-4)GlcNAc(b1-2)Man(a1-3)[GlcNAc(b1-2)Man(a1-6)]Man(b1-4)GlcNAc(b1-4)GlcNAc
Summary of the method: as §1

[17] = molecular target: Neu5Ac(a2-6)Gal(b1-4)GlcNAc(b1-3)Gal(b1-4)GlcNAc(b1-2)Man(a1-3)[Neu5Ac(a2-6)Gal(b1-4)GlcNAc(b1-3)Gal(b1-4)GlcNAc(b1-2)Man(a1-6)]GalNAc
Summary of the method: as §1

[18] = molecular target: Neu5Ac(a2-6)Gal(b1-4)GlcNAc(b1-3)Gal(b1-4)GlcNAc(b1-3)GalNAc
Summary of the method: as §1

[19] = molecular target: Neu5Ac(a2-6)Gal(b1-4)GlcNAc(b1-3)Gal(b1-4)GlcNAc(b1-6)[Gal(b1-3)]GalNAc
Summary of the method: as §1

[20] = molecular target: Neu5Ac(a2-6)Gal(b1-4)GlcNAc(b1-3)Gal(b1-4)[Fuc(a1-3)]GlcNAc(b1-3)Gal(b1-4)[Fuc(a1-3)]GlcNAc
Summary of the method: as §1

[21] = molecular target: Neu5Ac(a2-6)GlcNAc(b1-4)GlcNAc(b1-4)GlcNAc
Summary of the method: as §1

[22] = molecular target: Neu5Ac(a2-8)Neu5Ac(a2-3)Gal(b1-4)GlcNAc
Summary of the method: as §1

[23] = molecular target: Neu5Ac(a2-8)Neu5Ac(a2-3)[Gal(b1-3)GalNAc(b1-4)]Gal(b1-4)Glc
Summary of the method: as §1

[24] = molecular target: Neu5Ac(a2-8)Neu5Gc(a2-3)Gal(b1-4)GlcNAc
Summary of the method: as §1

[25] = molecular target: Neu5Ac9Ac(a2-3)Gal(b1-3)GlcNAc
Summary of the method: as §1

[26] = molecular target: Neu5Gc(a2-8)Neu5Gc(a2-3)Gal(b1-4)GlcNAc(b1-3)Gal(b1-4)GlcNAc
Summary of the method: as §1

B1: PX9937D-bvu-500-26-500 (Bacteroides vulgatus) (protein)
chain: DPVSDITDLNYWKTPEQFDSFVFGLHSRFRSHSWNMFLLGEARSDVFGGIPFGGEATQGMERFPYNTLNAENPGISGFGDLYQNINQMNLFISRTLHTDVLTESARNYYLGQVYGLRAYYMYQLYRSWGDVVFTEEPSLGFEVGKLAKAATPAAEIFEQVKKDIESSLSYFGSDYTIKEKKSLWSKAATLMLKADVYLWSAHRDGGEGDARTAKNALVDIQNNISRSNLDLMDTYQGVFAYDNKGNKEIIFTIHNELFEYNLWNGNNDLFPQADYLGKFYNADGTLINTSVENNFGIMRLMVKLENFKKFLPGDTRRDVTLKDVYNKVENGKLELVGVYPHKYWGVMNGSTRVRCDDYPIYRYSDLLLMLAEAKVLLGEDPATEINRVRRRAFGDAYDASTVGFPNQEVDKRPADAVLQERLFEFMLEGKRWYDLRRFGDSYVLDYTPAEPARLLWPINQGALTNNPLLKQTVGY
GalNAc(b1-3)GlcNAc
  glycan array binding signal (z-score): -0.418
[1]
  glycan array binding signal (z-score): -0.405
[2]
  glycan array binding signal (z-score): -0.056
[3]
  glycan array binding signal (z-score): -0.178
[4]
  glycan array binding signal (z-score): -0.298
[5]
  glycan array binding signal (z-score): -0.41
[6]
  glycan array binding signal (z-score): -0.558
[7]
  glycan array binding signal (z-score): 0.08
GlcNAc(b1-6)GalNAc
  glycan array binding signal (z-score): 0.455
[8]
  glycan array binding signal (z-score): -0.219
[9]
  glycan array binding signal (z-score): -0.308
[10]
  glycan array binding signal (z-score): -0.574
[11]
  glycan array binding signal (z-score): -0.13
[12]
  glycan array binding signal (z-score): -0.306
[13]
  glycan array binding signal (z-score): 0.163
[14]
  glycan array binding signal (z-score): 0.114
[15]
  glycan array binding signal (z-score): -0.307
[16]
  glycan array binding signal (z-score): -0.121
[17]
  glycan array binding signal (z-score): 4.23
[18]
  glycan array binding signal (z-score): -0.414
[19]
  glycan array binding signal (z-score): 0.256
[20]
  glycan array binding signal (z-score): 0.021
[21]
  glycan array binding signal (z-score): 0.037
[22]
  glycan array binding signal (z-score): -0.636
[23]
  glycan array binding signal (z-score): -0.284
[24]
  glycan array binding signal (z-score): 10.6
[25]
  glycan array binding signal (z-score): -0.36
[26]
  glycan array binding signal (z-score): -0.056
